Potency data for 8 compounds are collected here from PubChem BioAssay (Tox21).

Results filed as inconclusive are left out. Activity calls are given as the source filed them. Unless noted, calls follow the shape of the full dose curve.

Test [1] can be described thus: Nuclear factor erythroid 2-related factor 2/antioxidant responsive element (Nrf2/ARE) small molecule agonists: luciferase reporter gene qHTS assay in human keratinocytes (AID 1919969). Also: nearly all actives have a fitted effect of over 35% in size. Also: potency is read from the fitted curve at half-maximal effect. On the technique in general: In a reporter assay the amount or activity of a reporter protein is the signal.
Test [2] addresses Gonadotropin-releasing hormone receptor (Homo sapiens) (UniProt P30968). The test is described as follows: Human gonadotropin-releasing hormone receptor (GnRHR) small molecule agonists, calcium flux assay in GnRHR-HEK293 cells (AID 1920063). Also: nearly all actives have a fitted effect of over 35% in size. The procedure, abridged:
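Fluorescence kinetics (480 nm excitation, 540 nm emission; 3 min, 1 s steps) report calcium mobilisation in human GnRHR-HEK293 cells in agonist mode. Dye incubation: 1 h, 37 C.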

Test [3] deals with KiSS-1 receptor (Homo sapiens) (UniProt Q969F8). The experiment in a line: Human kisspeptin (KISS1R) small molecule agonists, calcium flux assay in KISS1R-HEK293 cells (AID 1920064; active = well fitted activation curve with a large enough effect in the repeat runs). The method, boiled down: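 Measures KISS1R agonism through calcium-sensitive dye fluorescence in stably transfected HEK293 cells, read for 3 min after pin-tool compound delivery; 15-point titrations in triplicate.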
For orientation: A change in cytosolic calcium serves as a functional read-out for many receptors and channels.

Test [4] is described as follows: G protein-coupled receptor (GPCR) small molecule agonists, calcium flux assay: HEK293 wild type cell line counter screen (AID 1920065). The procedure, abridged:
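Readout: fluorescence at 480 nm excitation/540 nm emission, sampled at 1 s intervals for 3 min. Cells had been cultured 18 h, then dye-loaded 1 h at 37 C before compound or ATP addition.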

Test [5] is described as follows: p53 small molecule agonists, cell-based qHTS assay with human liver microsomes: qHTS cell viability counter screen (AID 1963579). Also: nearly all actives have a fitted effect of over 45% in size. The method, boiled down: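 Tox21 library compounds, delivered from DMSO stocks, were tested on p53RE-bla cells together with 0.5 mg/mL human liver microsomes and 0.5 mg/mL NADPH (final) over 16 h at 37 C; CellTiter-Glo luminescence served as the cytotoxicity measure.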
For orientation: qHTS replaces the single test concentration by a dilution series.

Test [6] in a line: p53 small molecule agonists, cell-based qHTS assay with rat liver microsomes: qHTS cell viability counter screen (AID 1963580). Also: nearly all actives have a fitted effect of over 45% in size. The method, boiled down: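 HCT-116 p53RE-bla, 4,000 cells/well, 5 h pre-incubation; cpd + rat liver microsomes 0.5 mg/mL + NADPH 0.5 mg/mL (final); 16 h, 37 C; CellTiter-Glo, 30 min RT; luminescence.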
A short description of test [7]: p53 small molecule agonists, cell-based qHTS assay: qHTS cell viability counter screen (AID 1963581). Also: nearly all actives have a fitted effect of over 45% in size. The method, boiled down: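 In the same plates used for the p53 bla reporter, HCT-116 cells given compounds for 16 h at 37 C received CellTiter-Glo; luminescence was recorded 30 min later at room temperature.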
A short description of test [8]: p53 small molecule agonists, cell-based qHTS assay (AID 1963582; active = well fitted activation curve with a large enough effect in the signal ratio in the repeat runs, not every such curve was filed as active; the % refers to the signal ratio). The procedure, abridged:
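Compounds are pin-transferred in DMSO onto p53RE-bla cells and incubated 16 h at 37 C. The B/G FRET beta-lactamase substrate is then applied for 2 h at RT and fluorescence recorded.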

The target of test [9] is 5-hydroxytryptamine receptor 2A (Homo sapiens) (UniProt P28223). The test is described as follows: 5-hydroxytryptamine receptor 2A (HTR2A) small molecule antagonists, cell-based qHTS assay (AID 1963586). Also: nearly all actives have a fitted effect of over 45% in size. Also: potency is read from the fitted curve at half-maximal effect. The method, boiled down:
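Antagonist-mode intracellular calcium assay: DOI (4 nM) added after 5 min compound pre-incubation at room temperature to dye-loaded HTR2A-CHO cells. Fluorescence followed for 3 min, sampled every second.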

Test [10] shares this target. The experiment in a line: 5-hydroxytryptamine receptor 2A (HTR2A) small molecule agonists, cell-based qHTS assay (AID 1963587). Also: nearly all actives have a fitted effect of over 30% in size. The procedure, abridged: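 Kinetic calcium-flux fluorescence (2 min, 1 sec intervals) after compound addition in agonist mode. HTR2A-CHO cells were cultured 18 h, then dye-loaded 1 h at 37 C.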
In test [11] the target is Muscarinic acetylcholine receptor M1 (Homo sapiens) (UniProt P11229). The test is described as follows: Cholinergic receptor muscarinic 1 (CHRM1) small molecule antagonists, cell-based qHTS assay (AID 1963588). Also: nearly all actives have a fitted effect of over 40% in size. The method, boiled down:
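CHRM1-CHO calcium-flux assay, antagonist mode. Cells were seeded 18 h, dye-loaded 1 h at 37 C and given compound for 5 min at RT, then acetylcholine was added at 50nM. FDSS fluorescence was read 3 min; 15 concentrations, three runs.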

For test [12] the target is unchanged. The test is described as follows: Cholinergic receptor muscarinic 1 (CHRM1) small molecule agonists, cell-based qHTS assay (AID 1963589). Also: nearly all actives have a fitted effect of over 35% in size. The method, boiled down: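 Each compound was tested at 15 concentrations across three independent runs on dye-loaded CHO cells stably expressing human CHRM1, reading intracellular calcium fluorescence kinetically at 1 sec intervals.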

A short description of test [13]: cAMP Responsive Elements (CRE) small molecule agonists, cell-based qHTS assay (AID 1963590). The method, boiled down: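 Cell line: CRE-bla HEK 293T; medium DMEM/10% dialyzed FBS/0.1 mM NEAA/1 mM pyruvate/25 mM HEPES; 3 h compound exposure; beta-lactamase FRET readout after 2 h substrate loading at RT.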
Test [14] is described as follows: cAMP Responsive Elements (CRE) small molecule antagonists, cell-based qHTS assay (AID 1963591; active = well fitted inhibition curve with a large enough effect in the signal ratio in the repeat runs, not every such curve was filed as active; the % refers to the signal ratio). The procedure, abridged:
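Inhibition of NKH477-driven (0.25 uM final) CRE-beta-lactamase signal in HEK293T cells, 3 h compound exposure at 37 °C, detected by FRET substrate fluorescence.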

Test [15] has as its target Beta-2 adrenergic receptor (Homo sapiens) (UniProt P07550). The experiment in a line: Adrenergic beta2 receptor (ADRB2) small molecule antagonists, cell-based qHTS assay (AID 1963592). Also: series mostly up to about 92 µM; nearly all actives have a fitted effect of over 50% in size. The method, boiled down: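 Cells (CHO, stable ADRB2 overexpression) incubated 18-20hr at 37C; compounds added from DMSO; agonist mix (1nM isoproterenol, 100uM IBMX, 25uM Ro-20-1724) added; 0.5hr RT; d2-cAMP and anti-cAMP-cryptate added; 1hr RT; 665/615 nm read.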

Test [16] addresses D(2) dopamine receptor (Homo sapiens) (UniProt P14416). The test is described as follows: Dopamine D2 receptor (DRD2) small molecule agonists, cell-based qHTS assay (AID 1963594). Also: nearly all actives have a fitted effect of over 35% in size. The method, boiled down: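 cAMP accumulation in DRD2-HEK293 cells measured by HTRF after 1 h detection; compounds added 10 min before NKH477 (200nM […]) forskolin-analogue stimulation, 30 min at room temperature, with Ro20-1724 present at 0.1 mM final.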

Test [17] has the same target. The experiment in a line: Dopamine D2 receptor (DRD2) small molecule antagonists, cell-based qHTS assay (AID 1963595; active = well fitted inhibition curve with a large enough effect in the signal ratio in the repeat runs, with a control signal flat; the % refers to the signal ratio). The method, boiled down:
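Antagonist mode in DRD2-HEK293 cells: after compound addition with 0.1 mM Ro20-1724, cells received quinpirole (12 nM) and NKH477 (200 nM) for 30 min at room temperature; HTRF cAMP read after 1 h detection.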

Test [18] in a line: p53 small molecule agonists, cell-based qHTS assay with rat liver microsomes (AID 1963578). The procedure, abridged: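 Each plate received p53RE-bla cells, then compound, then rat liver microsomes and NADPH (both 0.5 mg/mL final). Plates were held 16 h at 37 C, and beta-lactamase activity was detected with LiveBLAzer over 2 h.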
For test [19], the target named is Beta-2 adrenergic receptor (Homo sapiens) (UniProt P07550). The experiment in a line: Adrenergic beta2 receptor (ADRB2) small molecule agonists, cell-based qHTS assay (AID 1963593).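 Also: CHO cells stably overexpressing human ADRB2.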 The method, boiled down:
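CHO cells stably over-expressing ADRB2 were plated overnight at 37C, then dosed with compounds plus a stimulation mix containing 100uM IBMX and 25uM Ro-20-1724 for 0.5hr at room temperature. cAMP was measured by HTRF competition, 1hr.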

Chain of D(2) dopamine receptor (Homo sapiens) (P14416 whole entry, looked up): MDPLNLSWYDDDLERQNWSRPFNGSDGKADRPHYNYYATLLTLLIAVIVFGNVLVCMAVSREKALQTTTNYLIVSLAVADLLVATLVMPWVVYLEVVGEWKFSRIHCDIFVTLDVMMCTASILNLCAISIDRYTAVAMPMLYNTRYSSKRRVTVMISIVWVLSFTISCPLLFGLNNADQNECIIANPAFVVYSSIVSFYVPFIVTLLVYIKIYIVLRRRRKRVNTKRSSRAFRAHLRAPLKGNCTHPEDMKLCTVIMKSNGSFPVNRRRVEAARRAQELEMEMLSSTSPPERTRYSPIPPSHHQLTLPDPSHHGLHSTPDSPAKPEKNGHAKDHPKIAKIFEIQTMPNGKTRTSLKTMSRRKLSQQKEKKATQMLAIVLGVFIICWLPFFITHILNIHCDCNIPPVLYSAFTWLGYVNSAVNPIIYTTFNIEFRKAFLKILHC
Chain of KiSS-1 receptor (Homo sapiens) (Q969F8 whole entry, looked up): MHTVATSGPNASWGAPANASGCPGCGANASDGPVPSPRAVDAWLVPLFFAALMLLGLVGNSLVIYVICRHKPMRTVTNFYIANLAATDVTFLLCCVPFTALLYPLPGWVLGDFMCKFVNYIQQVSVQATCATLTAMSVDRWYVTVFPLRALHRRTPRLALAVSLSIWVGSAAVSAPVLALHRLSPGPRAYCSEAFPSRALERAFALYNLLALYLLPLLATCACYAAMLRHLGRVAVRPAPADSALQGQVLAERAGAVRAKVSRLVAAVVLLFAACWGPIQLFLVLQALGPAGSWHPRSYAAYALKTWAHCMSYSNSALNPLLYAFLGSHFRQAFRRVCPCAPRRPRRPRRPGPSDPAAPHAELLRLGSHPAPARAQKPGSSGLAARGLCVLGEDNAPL
Chain of Muscarinic acetylcholine receptor M1 (Homo sapiens) (P11229 whole entry, looked up): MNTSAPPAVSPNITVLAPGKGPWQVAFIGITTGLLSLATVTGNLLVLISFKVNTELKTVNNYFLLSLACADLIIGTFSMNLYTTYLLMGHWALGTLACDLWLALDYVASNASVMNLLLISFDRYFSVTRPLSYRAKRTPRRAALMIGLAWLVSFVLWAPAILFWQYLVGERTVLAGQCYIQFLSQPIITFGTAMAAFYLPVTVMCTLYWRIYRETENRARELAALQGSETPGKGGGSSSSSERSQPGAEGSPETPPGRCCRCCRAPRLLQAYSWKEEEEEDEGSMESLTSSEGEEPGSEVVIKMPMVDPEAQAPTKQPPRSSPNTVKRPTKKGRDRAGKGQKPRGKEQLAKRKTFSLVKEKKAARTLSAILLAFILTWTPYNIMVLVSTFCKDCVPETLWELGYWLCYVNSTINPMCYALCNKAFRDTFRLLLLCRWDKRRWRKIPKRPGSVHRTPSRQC
Chain of Beta-2 adrenergic receptor (Homo sapiens) (P07550 whole entry, looked up): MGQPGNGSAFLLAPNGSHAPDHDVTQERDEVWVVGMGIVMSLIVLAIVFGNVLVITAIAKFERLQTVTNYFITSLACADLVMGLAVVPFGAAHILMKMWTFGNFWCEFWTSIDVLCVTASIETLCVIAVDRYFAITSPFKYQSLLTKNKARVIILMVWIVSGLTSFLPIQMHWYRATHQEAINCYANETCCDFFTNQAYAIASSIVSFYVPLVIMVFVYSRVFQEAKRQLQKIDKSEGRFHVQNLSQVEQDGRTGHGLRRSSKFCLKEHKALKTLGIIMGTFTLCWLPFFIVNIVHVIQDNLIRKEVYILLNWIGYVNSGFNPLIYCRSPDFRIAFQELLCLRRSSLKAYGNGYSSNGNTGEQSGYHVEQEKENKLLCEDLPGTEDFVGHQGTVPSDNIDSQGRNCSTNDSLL
Chain of 5-hydroxytryptamine receptor 2A (Homo sapiens) (P28223 whole entry, looked up): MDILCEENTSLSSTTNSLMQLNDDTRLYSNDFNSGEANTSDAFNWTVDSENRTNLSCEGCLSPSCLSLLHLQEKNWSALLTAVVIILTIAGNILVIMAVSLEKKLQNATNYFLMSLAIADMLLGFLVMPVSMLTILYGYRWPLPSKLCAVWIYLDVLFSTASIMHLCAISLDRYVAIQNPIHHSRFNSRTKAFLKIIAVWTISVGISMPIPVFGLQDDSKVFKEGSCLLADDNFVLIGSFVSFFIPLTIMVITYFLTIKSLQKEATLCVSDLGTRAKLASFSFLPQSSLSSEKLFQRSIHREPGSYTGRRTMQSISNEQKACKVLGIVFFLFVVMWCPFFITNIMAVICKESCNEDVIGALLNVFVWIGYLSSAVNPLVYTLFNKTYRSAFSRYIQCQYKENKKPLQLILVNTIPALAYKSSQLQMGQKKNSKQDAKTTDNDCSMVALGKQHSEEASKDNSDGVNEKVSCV
Chain of Gonadotropin-releasing hormone receptor (Homo sapiens) (P30968 whole entry, looked up): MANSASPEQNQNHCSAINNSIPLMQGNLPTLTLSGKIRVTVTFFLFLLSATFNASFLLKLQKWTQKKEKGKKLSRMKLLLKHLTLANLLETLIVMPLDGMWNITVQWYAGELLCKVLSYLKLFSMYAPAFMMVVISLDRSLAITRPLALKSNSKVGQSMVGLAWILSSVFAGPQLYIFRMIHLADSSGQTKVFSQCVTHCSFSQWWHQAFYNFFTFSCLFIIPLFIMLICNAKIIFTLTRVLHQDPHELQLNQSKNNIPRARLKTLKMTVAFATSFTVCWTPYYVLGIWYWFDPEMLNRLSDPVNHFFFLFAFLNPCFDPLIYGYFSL

Turning to `O=C1c2ccccc2C(=O)c2c1ccc(O)c2O`, the Potency result in [1], in test [2], in test [3], in test [4], in [5] and in [6] was “inactive” in each case. Further, the Potency entry in test [7], in test [8], in test [9], in test [10], in test [11] and in [12] was “inactive” in each case. Besides, the Potency result in [13], in test [14], in [15] and in test [16] was “inactive” throughout.
Consider `SCCOCCOCCS`, for which the Potency result in test [1], in test [2], in test [3], in test [4], in [5] and in [6] was “inactive” in each case. Besides, the Potency entry in test [7], in test [9], in test [10], in test [11], in [12] and in [14] was “inactive” each time. Also, the Potency entry in [15], in test [16] and in test [17] was “inactive” each time.
As to `CCCCCCCCCCCCCCCCC(C(=O)O)C(O)(CC(=O)O)C(=O)O` (stereo unspecified), the Potency entry in test [1], in test [2], in test [3], in [4], in test [18] and in [6] was “inactive” in each case. Besides, the Potency entry in test [8], in test [11], in [12], in test [13], in test [14] and in test [19] was “inactive” in each case. In addition, the Potency entry in [16] and in [17] was “inactive” in each case. In test [9], the Potency is 13 µM (active).
As to `CC1=C(/C=C/C(C)=C/C=C/C(C)=C\C=O)C(C)(C)CCC1`, in test [1], the Potency is 64.9 µM (active). In addition, the Potency entry in test [2], in test [3], in test [4], in test [18], in [7] and in test [9] was “inactive” throughout. Further, the Potency entry in test [10], in test [11], in [12], in test [15], in [16] and in test [17] was “inactive” throughout.
For `Cc1ccc(Cl)c(Nc2ccccc2C(=O)O)c1Cl`, the Potency result in [1], in [2], in [3], in [4], in test [5] and in [6] was “inactive” each time. Besides, the Potency entry in test [7], in [15], in test [19], in test [16] and in test [17] was “inactive” each time.
For the compound `CC(=O)SCC(CC(=O)c1ccc(C)cc1)C(=O)O` (stereo unspecified), the Potency entry in test [1], in [2], in [3], in test [4], in test [5] and in [6] was “inactive” each time. Further, the Potency entry in test [7], in test [9], in [10], in test [11], in test [12] and in [15] was “inactive” in each case. The Potency entry in test [19], in test [16] and in test [17] was “inactive” in each case.
For the compound `CCC/C=C(\C=O)CC`, the Potency result in test [1], in test [2], in test [3], in [4], in test [5] and in test [6] was “inactive” each time. In addition, the Potency entry in test [7], in test [9], in test [10], in [11], in [12] and in test [13] was “inactive” in each case. Moreover, the Potency entry in [14], in [15], in [19], in [16] and in test [17] was “inactive” throughout.
As to `COc1cc(Cl)ccc1Oc1ccc(Cl)cc1Cl`, the Potency in test [1] was 14.9 µM (active). The Potency result in test [2], in [3], in test [4], in [5], in [6] and in test [7] was “inactive” throughout. For the same compound, the Potency result in test [9], in [10], in test [11], in test [12], in test [15] and in test [16] was “inactive” each time. Further, the Potency entry in [17] is “inactive”.
